The results in this text go back to the supplement of paper PMC10849652.

About 8,800 targets were measured; listed, in parts, are those with a hit and a random draw of the rest. About 0.5% of all pairs of compound and target were hits.

Experiment in all cases: log2 fold change, soluble protein after heating vs DMSO (PISA); higher = thermal stabilisation; K562 lysate, 10 uM; active = over 0.2 and 3.5 SD of the protein, either way, in both replicates (recomputed)
Compound in experiment [1]: C1=CC=C(C=C1)[C@H](COC2=CC3=C(C=C2)NC(=O)N3)NC(=O)C4=CC=CN(C4=O)CC5=CC(=C(C=C5)F)F
The procedure, abridged: (§1)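 Values give the log-two fold change in thermal stability against solvent controls, from duplicates. Crude K562 extract at 1 mg/mL protein, made by dounce homogenisation in PBS pH 7.4 with 1 mM MgCl2, was treated with 10 μM compound for 30 min. After 3 min heating across 48°C-58°C, aliquots were pooled, adjusted to 0.5% NP-40 at 4°C and centrifuged at 21,000xg for 90 min. The supernatant was measured by TMTpro 16plex LC-MS/MS with channel sums equalised.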

Compound in experiment [2]: CC1=C(SC2=C1C(=N[C@H](C3=NN=C(N32)C)CC(=O)N)C4=CC=C(C=C4)Cl)C
The procedure, abridged: as §1

Compound in experiment [3]: CC1=C2C(=CC=C1)N=C(N(C2=O)C3=CC=CC=C3C)CN4C=NC5=C(N=CN=C54)N
The procedure, abridged:
as §1

Compound in experiment [4]: Cc1sc2c(c1C)C(c1ccc(Cl)cc1)=N[C@@H](CC(=O)OC(C)(C)C)c1nnc(C)n1-2
The procedure, abridged:
as §1

Compound in experiment [5]: c1ccc([C@@H]2C[C@H]2NC2CCNCC2)cc1
The procedure, abridged:
as §1

Chain of UniProt Q5VZE5 (Q5VZE5 whole entry, looked up): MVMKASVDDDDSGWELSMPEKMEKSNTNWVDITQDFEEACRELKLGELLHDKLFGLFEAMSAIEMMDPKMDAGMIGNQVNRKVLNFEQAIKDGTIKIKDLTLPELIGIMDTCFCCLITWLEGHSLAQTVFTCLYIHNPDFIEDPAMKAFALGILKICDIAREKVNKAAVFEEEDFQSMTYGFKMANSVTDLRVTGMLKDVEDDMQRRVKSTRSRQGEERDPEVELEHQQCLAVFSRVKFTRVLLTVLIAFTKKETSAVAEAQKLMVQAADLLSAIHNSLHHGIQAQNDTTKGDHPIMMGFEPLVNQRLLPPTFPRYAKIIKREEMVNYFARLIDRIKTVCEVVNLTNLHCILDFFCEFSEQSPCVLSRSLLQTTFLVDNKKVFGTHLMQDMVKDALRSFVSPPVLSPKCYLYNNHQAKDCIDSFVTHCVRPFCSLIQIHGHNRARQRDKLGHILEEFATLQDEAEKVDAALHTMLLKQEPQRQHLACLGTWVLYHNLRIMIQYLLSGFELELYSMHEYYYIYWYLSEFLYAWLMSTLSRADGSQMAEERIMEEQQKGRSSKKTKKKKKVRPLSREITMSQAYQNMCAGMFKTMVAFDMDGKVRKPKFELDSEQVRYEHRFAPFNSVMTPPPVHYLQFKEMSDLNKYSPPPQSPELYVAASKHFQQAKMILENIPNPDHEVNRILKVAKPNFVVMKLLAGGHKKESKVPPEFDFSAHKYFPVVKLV
Chain of UniProt Q9UBD5 (Q9UBD5 whole entry, looked up): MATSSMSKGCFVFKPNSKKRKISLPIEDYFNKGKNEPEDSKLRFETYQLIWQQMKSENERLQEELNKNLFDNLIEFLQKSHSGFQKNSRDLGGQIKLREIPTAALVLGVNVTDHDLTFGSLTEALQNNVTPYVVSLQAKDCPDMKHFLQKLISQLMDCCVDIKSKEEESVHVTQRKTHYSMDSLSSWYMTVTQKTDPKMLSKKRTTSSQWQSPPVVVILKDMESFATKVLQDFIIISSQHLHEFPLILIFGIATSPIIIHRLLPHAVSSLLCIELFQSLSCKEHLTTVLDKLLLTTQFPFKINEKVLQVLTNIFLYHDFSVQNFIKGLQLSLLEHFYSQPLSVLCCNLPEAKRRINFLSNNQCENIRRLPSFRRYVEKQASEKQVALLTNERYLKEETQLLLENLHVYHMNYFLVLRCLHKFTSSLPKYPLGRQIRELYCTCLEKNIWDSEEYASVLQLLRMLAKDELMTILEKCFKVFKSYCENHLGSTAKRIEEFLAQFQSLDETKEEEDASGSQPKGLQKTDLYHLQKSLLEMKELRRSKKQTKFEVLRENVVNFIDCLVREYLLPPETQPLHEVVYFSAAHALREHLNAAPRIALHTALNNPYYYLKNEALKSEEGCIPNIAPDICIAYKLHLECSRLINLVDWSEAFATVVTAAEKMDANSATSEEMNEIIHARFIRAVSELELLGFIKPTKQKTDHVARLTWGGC
Chain of UniProt Q9NX02 (Q9NX02 whole entry, looked up): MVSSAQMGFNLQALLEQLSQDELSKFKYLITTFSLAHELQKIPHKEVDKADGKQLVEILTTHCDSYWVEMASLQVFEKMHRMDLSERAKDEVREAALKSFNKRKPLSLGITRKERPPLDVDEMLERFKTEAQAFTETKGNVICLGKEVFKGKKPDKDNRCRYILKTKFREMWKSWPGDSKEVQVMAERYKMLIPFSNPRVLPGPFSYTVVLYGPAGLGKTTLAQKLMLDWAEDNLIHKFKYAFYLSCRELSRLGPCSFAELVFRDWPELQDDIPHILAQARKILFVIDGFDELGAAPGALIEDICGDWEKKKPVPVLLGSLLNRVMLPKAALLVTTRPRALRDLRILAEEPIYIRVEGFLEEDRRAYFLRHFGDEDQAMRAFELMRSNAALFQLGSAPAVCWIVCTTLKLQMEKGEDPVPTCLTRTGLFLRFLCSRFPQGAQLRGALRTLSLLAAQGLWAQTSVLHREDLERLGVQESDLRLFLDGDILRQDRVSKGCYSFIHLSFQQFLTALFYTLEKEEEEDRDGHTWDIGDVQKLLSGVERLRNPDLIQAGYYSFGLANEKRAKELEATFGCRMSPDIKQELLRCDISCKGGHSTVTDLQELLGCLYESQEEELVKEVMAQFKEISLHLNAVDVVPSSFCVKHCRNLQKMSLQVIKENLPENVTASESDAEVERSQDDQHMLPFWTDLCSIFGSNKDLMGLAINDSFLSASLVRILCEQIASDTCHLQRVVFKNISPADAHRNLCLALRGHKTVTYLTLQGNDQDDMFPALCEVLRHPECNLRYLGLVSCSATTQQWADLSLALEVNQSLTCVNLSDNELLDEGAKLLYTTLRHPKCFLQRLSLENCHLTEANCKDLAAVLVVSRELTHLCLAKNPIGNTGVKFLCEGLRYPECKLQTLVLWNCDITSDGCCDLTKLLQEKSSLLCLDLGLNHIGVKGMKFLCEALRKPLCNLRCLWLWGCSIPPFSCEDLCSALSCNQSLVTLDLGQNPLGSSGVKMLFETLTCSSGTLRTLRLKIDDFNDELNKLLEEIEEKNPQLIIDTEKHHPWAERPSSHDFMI
Chain of UniProt Q9H4L5 (Q9H4L5 whole entry, looked up): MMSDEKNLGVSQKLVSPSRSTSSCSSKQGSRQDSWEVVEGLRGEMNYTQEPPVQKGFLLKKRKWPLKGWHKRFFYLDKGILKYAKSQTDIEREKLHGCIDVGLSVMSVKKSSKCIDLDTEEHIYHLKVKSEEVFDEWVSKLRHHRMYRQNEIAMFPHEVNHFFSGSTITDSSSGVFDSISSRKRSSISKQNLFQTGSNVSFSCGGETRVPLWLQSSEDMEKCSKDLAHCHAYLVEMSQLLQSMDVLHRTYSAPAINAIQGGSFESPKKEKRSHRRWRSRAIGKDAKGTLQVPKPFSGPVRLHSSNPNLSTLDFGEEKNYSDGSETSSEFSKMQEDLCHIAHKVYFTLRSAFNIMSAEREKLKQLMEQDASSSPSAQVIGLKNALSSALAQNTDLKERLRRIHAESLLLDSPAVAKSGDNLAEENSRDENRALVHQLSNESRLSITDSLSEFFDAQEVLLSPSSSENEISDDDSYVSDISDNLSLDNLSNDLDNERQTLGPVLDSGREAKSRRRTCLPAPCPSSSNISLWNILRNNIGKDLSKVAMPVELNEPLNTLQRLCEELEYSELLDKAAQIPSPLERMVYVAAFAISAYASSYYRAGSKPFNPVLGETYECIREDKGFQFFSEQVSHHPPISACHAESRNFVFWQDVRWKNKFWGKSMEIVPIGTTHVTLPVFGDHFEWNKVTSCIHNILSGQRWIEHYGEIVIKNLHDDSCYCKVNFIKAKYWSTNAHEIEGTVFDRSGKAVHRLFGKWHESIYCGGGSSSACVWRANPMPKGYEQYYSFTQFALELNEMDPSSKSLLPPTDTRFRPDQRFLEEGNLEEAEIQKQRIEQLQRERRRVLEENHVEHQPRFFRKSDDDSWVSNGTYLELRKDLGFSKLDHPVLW
Chain of UniProt Q9ULX3 (Q9ULX3 whole entry, looked up): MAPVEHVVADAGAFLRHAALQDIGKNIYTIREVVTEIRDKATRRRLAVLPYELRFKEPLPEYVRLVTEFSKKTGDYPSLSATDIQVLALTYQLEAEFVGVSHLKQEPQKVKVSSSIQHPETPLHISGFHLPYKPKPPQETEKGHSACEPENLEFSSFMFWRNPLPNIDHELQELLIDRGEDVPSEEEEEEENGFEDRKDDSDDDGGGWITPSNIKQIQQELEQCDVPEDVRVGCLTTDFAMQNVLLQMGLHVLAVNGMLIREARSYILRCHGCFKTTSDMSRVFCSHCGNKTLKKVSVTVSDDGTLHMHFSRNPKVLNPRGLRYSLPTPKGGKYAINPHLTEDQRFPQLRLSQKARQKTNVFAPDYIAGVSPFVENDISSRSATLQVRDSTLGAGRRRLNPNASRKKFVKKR
Chain of UniProt P00480 (P00480 whole entry, looked up): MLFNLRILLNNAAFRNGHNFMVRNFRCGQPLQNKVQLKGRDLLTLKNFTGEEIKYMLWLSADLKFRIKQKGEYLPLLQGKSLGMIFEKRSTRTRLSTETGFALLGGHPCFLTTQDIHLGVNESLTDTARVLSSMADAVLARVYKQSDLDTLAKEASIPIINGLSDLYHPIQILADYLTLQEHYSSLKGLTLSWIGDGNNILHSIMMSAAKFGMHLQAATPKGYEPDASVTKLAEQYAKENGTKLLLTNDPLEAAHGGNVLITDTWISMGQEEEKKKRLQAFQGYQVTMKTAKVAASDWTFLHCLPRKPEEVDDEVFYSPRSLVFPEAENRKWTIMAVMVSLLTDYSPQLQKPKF
Chain of UniProt Q96RE7 (Q96RE7 whole entry, looked up): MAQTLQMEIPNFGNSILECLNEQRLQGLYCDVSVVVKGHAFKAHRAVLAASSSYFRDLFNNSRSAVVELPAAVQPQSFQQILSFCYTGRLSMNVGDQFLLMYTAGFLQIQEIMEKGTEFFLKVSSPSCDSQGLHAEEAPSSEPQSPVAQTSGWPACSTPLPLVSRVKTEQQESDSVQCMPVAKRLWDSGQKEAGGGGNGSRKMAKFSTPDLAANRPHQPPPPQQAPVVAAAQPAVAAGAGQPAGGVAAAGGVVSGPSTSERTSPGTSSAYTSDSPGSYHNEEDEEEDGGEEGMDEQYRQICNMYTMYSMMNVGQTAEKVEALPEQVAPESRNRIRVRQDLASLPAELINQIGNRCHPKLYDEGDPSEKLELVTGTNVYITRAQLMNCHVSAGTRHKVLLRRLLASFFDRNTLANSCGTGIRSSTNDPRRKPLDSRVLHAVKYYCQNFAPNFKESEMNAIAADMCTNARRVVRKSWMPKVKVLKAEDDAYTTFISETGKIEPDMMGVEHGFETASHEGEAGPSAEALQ

For the target NLRP2 (UniProt Q9NX02), the log2 fold change in experiment [1] is -0.01 (inactive); in experiment [2] it was -0.027 (inactive); in experiment [3] it was -0.015 (inactive); in experiment [4], 0.03 (inactive); in experiment [5], 0.093 (inactive).
On the same counts, the results for NACC1 (UniProt Q96RE7) are 0.013 (inactive), -0.004 (inactive), 0.027 (inactive), 0.013 (inactive) and 0.033 (inactive).
Regarding NAA35 (UniProt Q5VZE5), the log2 fold change in experiment [1] is 0.004 (inactive); in experiment [2], 0.066 (inactive); in experiment [3], -0.023 (inactive); in experiment [4] it was -0.002 (inactive); in experiment [5] it was 0.086 (inactive).
In the case of NFAT5 isoform 5 (UniProt O94916), the log2 fold change is 0.12 (inactive) in experiment [1]; -0.028 (inactive) in experiment [2]; 0.009 (inactive) in experiment [3]; -0.02 (inactive) in experiment [4]; -0.007 (inactive) in experiment [5].
On the same counts, the results for OTC (UniProt P00480) are -0.11 (inactive), 0.131 (inactive), -0.028 (inactive), -0.38 (inactive) and -2.16 (active).
Take MYH6 (UniProt P13533): the log2 fold change was -0.552 (inactive) in experiment [1] and 0.239 (inactive) in experiment [2].
OSBPL3 isoform 2 (UniProt Q9H4L5): the log2 fold change in experiment [1] was -0.02 (inactive); in experiment [2], -0.018 (inactive); in experiment [3], 0.043 (inactive); in experiment [4], -0.017 (inactive); in experiment [5], 0.004 (inactive).
On the same counts, the results for ORC3 isoform 2 (UniProt Q9UBD5) are 0.005 (inactive), -0.031 (inactive), 0.014 (inactive), 0.021 (inactive) and 0.047 (inactive).
On the same counts, the results for NOB1 (UniProt Q9ULX3) are 0.004 (inactive), -0.051 (inactive), 0.038 (inactive), -0.021 (inactive) and 0.13 (inactive).
